The results in this text go back to PubChem BioAssay (NCATS).

Where “and” joins values, the source holds several entries; their conditions need not be identical. Equal entries are not always repeated. Results filed as inconclusive are left out. Calls of active or inactive are those of the source. Unless noted, calls follow the shape of the dose curve; as a rule, active = well fitted curve in the direction sought with a large enough effect; inconclusive = small, poorly fitted or top-dose-only effect, or another doubt; inactive = no such curve, though single readings can be large; an effect the other way counts as inactive or inconclusive.

Experiment [1] deals with Alpha-galactosidase A (Homo sapiens) (UniProt P06280). The experiment can be described thus: Counterscreen for Glucocerebrosidase Inhibitors: qHTS Assay for Human alpha-Galactosidase at pH 4.5 (AID 992). Also: 0% is about no effect. The note with it: purified enzyme, fluorogenic substrate; series mostly up to 76.9 µM. The procedure, abridged:
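Each compound is preincubated briefly with 2 nM enzyme before substrate addition (80 uM); plates then sit 20 min at ambient temperature, are quenched with 1M NaOH/1M glycine, and read fluorometrically.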
Background: Counterscreens check selectivity or assay interference.

Experiment [2] deals with alpha-glucosidase (Oryza sativa, rice) (UniProt Q653V4). Description: Counterscreen for Glucocerebrosidase Inhibitors: qHTS Assay for Rice alpha-Glucosidase at pH 5.0 (AID 997).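 Also: 0% = full activity with enzyme and -100% = basal without enzyme.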 As to conditions: rice alpha-glucosidase enzyme activity; series mostly up to 76.9 µM. The procedure, abridged:
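Endpoint fluorogenic assay at pH 5.0: compounds (0.7 nM to 77 uM) titrated against 4 nM rice enzyme and 400 uM 4-MU-alpha-glucoside for 20 min at room temperature; NaOH/glycine stop, read ex 365/em 440 nm, Hill-fitted AC50.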

For experiment [3], the target named is Alpha-galactosidase (Coffea arabica) (UniProt Q42656). Description: Counterscreen for Glucocerebrosidase Inhibitors: qHTS Assay for Coffee Bean alpha-Galactosidase at pH 5.9 (AID 998).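 Also: plate controls were uninhibited enzyme for no effect and no-enzyme basal signal for full effect.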 The note with it: coffee bean alpha-galactosidase enzyme assay; series mostly up to 76.9 µM. The procedure, abridged: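 In 50 mM citric acid pH 5.9 with 0.005% Tween-20, coffee bean enzyme hydrolyses 80 uM 4-MU alpha-D-galactopyranoside over 20 min at RT. Activity is normalized to controls; AC50 comes from Hill-modelled concentration-response data.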

The nature of experiment [4]: qHTS Assay for Lipid Storage Modulators (AID 1519; calls by dose curve; as to activity change, negative = inhibition: % is scaled to controls: 0 for no effect and ±100 for the full control effect). The note with it: Drosophila S3 cells, BODIPY lipid droplet/cell ratio, laser cytometry, cells loaded with oleic acid. The procedure, abridged: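 Cells seeded at 5,000 per well were treated with compounds over a concentration series and loaded with oleic acid (400 uM, as added). Lipid droplet fluorescence (488 nm excitation, 500-530 nm channel) was read by laser-scanning cytometry and normalized to 20 uM Triacsin C.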

For experiment [5], the target named is DNA repair nuclease/redox regulator APEX1 (Homo sapiens) (UniProt P27695). Description: qHTS Validation Assay for Inhibitors of the Human Apurinic/apyrimidinic Endonuclease 1 (APE1) (AID 1705;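 also: TAMRA fluorescence gain over two minutes as APE1 cuts a quenched THF abasic duplex; % is scaled to controls: 0 for no effect and ±100 for the full control effect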). The note with it: purified APE1 endonuclease activity, fluorescence, titration; series mostly up to 57.1 µM. The procedure, abridged:
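Read-out: TAMRA fluorescence (525 nm ex, 598 nm em) from cleavage of a quenched THF abasic-site duplex, 50 nM final; activity taken as intensity change between third and first of three reads 60 s apart.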
A general note: In qHTS, concentration-response curves come from the screen itself.

Experiment [6] in a line: Counterscreen for APE1 Inhibitors: Fluorescent Dye Displacement Validation Assay (AID 1707).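 Also: plate controls were ThO with dsDNA and no compound for no effect and ThO without dsDNA for full effect.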 As to conditions: fluorescent dye displacement from DNA; series mostly up to 57.1 µM. The gist of the method: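 Loss of Thiazole Orange fluorescence marks promiscuous DNA binders. The dye (250 nM) is mixed with 50 nM abasic-site dsDNA in pH7.5 Tris buffer containing MgCl2, then compounds are added and emission is read once.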

A short description of experiment [7]: qHTS for differential inhibitors of proliferation of Plasmodium falciparum line 7G8 (AID 1815).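 Also: parasite growth measured after three days of incubation.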 Also: potency is read from the fitted curve at half-maximal effect.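 As to activity change, negative = inhibition: plate controls were vehicle wells for no effect and reference inhibitor wells for full effect.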 The note with it: Plasmodium falciparum 7G8 proliferation inhibition; series mostly up to 28.7 µM.
Experiment [8] in a line: qHTS for differential inhibitors of proliferation of Plasmodium falciparum line GB4 (AID 1816).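 Also: parasite growth measured after 72 h incubation.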 Also: potency is read from the fitted curve at half-maximal effect.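 As to activity change, negative = inhibition: 0% = vehicle DMSO and -100% = reference inhibitor.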 As to conditions: Potency: Plasmodium falciparum GB4 proliferation inhibition; series mostly up to 28.7 µM.
Experiment [9] can be described thus: qHTS for differential inhibitors of proliferation of Plasmodium falciparum line D10 (AID 1877).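 Also: parasites grown with compound for 72 h before DNA staining; plate controls were vehicle wells for no effect and reference inhibitor wells for full effect.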 As to conditions: series mostly up to 28.7 µM.
The nature of experiment [10]: qHTS for differential inhibitors of proliferation of Plasmodium falciparum line W2 (AID 1883).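 Also: parasites grown with compound for 72 h before lysis and staining.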 Also: potency is read from the fitted curve at half-maximal effect.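 As to activity change, negative = inhibition: 0% = vehicle wells and -100% = control inhibitor wells.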 As to conditions: Potency: Plasmodium falciparum W2 proliferation inhibition; series mostly up to 28.7 µM.
Experiment [11] can be described thus: qHTS for differential inhibitors of proliferation of Plasmodium falciparum line HB3 (AID 1886).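 Also: parasites grown with compound for 72 h before SYBR Green readout.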 Also: potency is read from the fitted curve at half-maximal effect.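 As to activity change, negative = inhibition: plate controls were vehicle for no effect and reference inhibitor for full effect.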 The note with it: Potency: Plasmodium falciparum HB3 proliferation inhibition; series mostly up to 28.7 µM.
Experiment [12] addresses Ferritin light chain (Equus caballus) (UniProt P02791). Description: qHTS Validation Assay for Identification of Novel General Anesthetics (AID 2323). Also: % is scaled to controls: 0 for no effect and ±100 for the full control effect. The note with it: horse apoferritin, anesthetic-site fluorescent probe displacement; series mostly up to 76.9 µM. The gist of the method: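 10 uM horse-spleen apoferritin + 1-AMA (50% saturated, PBS); cpd pin-transferred, 10 min RT. Ex 380/Em 535 nm endpoint. Activity normalized between free 1-AMA and 1-AMA/apoferritin; 4-parameter Hill fit of concentration-response.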

Experiment [13] concerns the target Endonuclease 4 (Escherichia coli (strain K12)) (UniProt P0A6C1). The experiment can be described thus: Counterscreen for APE1 Inhibitors: qHTS Validation Assay for Inhibitors of Endonuclease IV (AID 1708). Also: % is scaled to controls: 0 for no effect and ±100 for the full control effect. The note with it: E. coli endonuclease IV, DNA cleavage fluorescence; series mostly up to 57.1 µM. The procedure, abridged:
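Measured as reaction progress, the fluorescence gain between first and third kinetic reads after adding 50 nM TAMRA/BHQ-2 THF duplex to 2 nM enzyme preincubated 15 min with compound; 2 mM MgCl2, pH 7.5.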

A short description of experiment [14]: Validation of Assay for Modulators of Lamin A Splicing (AID 1459; active = well fitted curve in the direction sought with a large enough effect in the signal ratio; the % refers to the signal ratio;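 also: cells exposed to compound for two days before reading; 0% is about no effect; ratio rise marks activators and ratio drop marks inhibitors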). As to conditions: Lamin A splicing dual RFP/GFP fluorescence reporter; series mostly up to 9.22 µM. The gist of the method: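 Readout: ratio of GFP (500-530 nm) to RFP (575-640 nm) total object intensity by 488 nm laser-scanning cytometry after 48 hrs. Cells were HeLa S3 clones carrying lamin A-EGFP minigene plus DsRed2 viability reporter; vehicle 0.5% DMSO final.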

Experiment [15] in a line: qHTS for differential inhibitors of proliferation of Plasmodium falciparum line 3D7 (AID 1876).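 Also: parasite growth measured after three days of culture; 0% = vehicle wells and -100% = reference inhibitor wells.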 The note with it: P. falciparum 3D7 proliferation inhibition; series mostly up to 28.7 µM.
A short description of experiment [16]: qHTS for differential inhibitors of proliferation of Plasmodium falciparum line Dd2 (AID 1882). Also: nearly all actives have a fitted effect of over 65% in size. Also: potency is read from the fitted curve at half-maximal effect.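 As to activity change, negative = inhibition: compound exposure of 72 h on infected erythrocytes; plate controls were DMSO vehicle for no effect and 0.29 µM artemisinin for full effect.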 The note with it: Potency: Plasmodium falciparum Dd2 proliferation inhibition; series mostly up to 28.7 µM. The gist of the method: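 RBC culture, 0.3% parasitemia / 2.5% Hct final; cpd added by pin tool in DMSO; 72 h, 37 C, 5% CO2; lysis buffer + SYBR Green I, o/n RT dark; FI 485/535; norm. to artemisinin 0.29 uM and DMSO.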

[17] abbreviates: measured here: cell count channel max response.
[18] abbreviates: measured here: lipid channel max response.

Ferritin light chain (Equus caballus), sequence (P02791 2-175 limits assumed): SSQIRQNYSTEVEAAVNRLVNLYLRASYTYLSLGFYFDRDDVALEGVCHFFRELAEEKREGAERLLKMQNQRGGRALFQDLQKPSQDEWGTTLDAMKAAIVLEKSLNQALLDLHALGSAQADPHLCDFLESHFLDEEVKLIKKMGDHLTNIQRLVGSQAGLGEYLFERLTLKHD
DNA repair nuclease/redox regulator APEX1 (Homo sapiens), sequence (P27695 whole entry, looked up): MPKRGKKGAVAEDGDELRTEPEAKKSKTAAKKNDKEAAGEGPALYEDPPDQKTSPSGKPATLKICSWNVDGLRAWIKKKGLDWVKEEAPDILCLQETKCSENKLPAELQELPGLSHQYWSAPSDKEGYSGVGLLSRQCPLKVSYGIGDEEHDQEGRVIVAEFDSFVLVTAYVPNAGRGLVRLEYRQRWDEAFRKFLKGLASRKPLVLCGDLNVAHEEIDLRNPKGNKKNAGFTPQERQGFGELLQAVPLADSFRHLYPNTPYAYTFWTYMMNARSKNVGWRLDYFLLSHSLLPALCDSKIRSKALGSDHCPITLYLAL
Alpha-galactosidase (Coffea arabica), sequence (Q42656 whole entry, looked up): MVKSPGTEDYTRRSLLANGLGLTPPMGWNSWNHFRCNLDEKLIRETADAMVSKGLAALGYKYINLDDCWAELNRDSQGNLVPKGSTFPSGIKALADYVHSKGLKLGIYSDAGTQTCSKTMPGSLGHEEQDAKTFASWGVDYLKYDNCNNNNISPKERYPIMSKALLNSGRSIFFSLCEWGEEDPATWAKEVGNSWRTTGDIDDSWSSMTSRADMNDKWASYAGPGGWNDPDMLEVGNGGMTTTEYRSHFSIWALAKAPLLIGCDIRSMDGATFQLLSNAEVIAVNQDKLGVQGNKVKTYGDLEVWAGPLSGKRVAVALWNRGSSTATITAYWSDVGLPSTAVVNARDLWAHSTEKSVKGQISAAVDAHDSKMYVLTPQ
Alpha-galactosidase A (Homo sapiens), sequence (P06280 whole entry, looked up): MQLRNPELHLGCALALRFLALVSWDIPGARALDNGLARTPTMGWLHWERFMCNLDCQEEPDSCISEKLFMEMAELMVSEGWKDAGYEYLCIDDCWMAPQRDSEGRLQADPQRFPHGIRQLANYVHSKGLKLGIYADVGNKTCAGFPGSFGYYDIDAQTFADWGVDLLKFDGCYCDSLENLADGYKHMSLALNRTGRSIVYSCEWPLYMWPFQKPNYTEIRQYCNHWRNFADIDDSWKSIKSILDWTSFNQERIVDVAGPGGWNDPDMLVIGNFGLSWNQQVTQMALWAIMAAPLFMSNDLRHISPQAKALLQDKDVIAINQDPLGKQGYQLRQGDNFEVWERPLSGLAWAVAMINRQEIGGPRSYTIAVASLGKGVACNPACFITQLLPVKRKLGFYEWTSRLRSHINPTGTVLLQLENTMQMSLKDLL

`c1ccc2nc(N3CCNCC3)ccc2c1`: the result in experiment [1], in experiment [2], in experiment [3], in [5], in [6] and in [12] was inactive. Further, the activity change, negative = inhibition in experiment [4] (at 25.7 µM (top of the series)) is -1.91% (inactive); in experiment [4] (at 57.5 µM (top of the series)) it was 4.37% (inactive) and 6.17% (inactive). Also, the max response in [4] (setting [17]) is -6.47% and 8.94% and 1.83%; in experiment [4] (setting [18]), -9.05% and 14.3% and 11.9%. For the same compound, the Potency was 7.94 µM (active) in experiment [7], 11.2 µM (active) in experiment [8] and 7.08 µM (active) in experiment [10]. Besides, the Potency result in experiment [9] and in [11] was “inactive” throughout.
In the case of `Clc1ccc(CO/N=C(\Cn2ccnc2)c2ccc(Cl)cc2Cl)c(Cl)c1`, the activity change, negative = inhibition in experiment [4] (at 57.5 µM (top of the series)) was 5.8% (inactive). For the same compound, the max response in experiment [4] (setting [17]) was -2.06%; in [4] (setting [18]) it was 5.32%.
Regarding `Cc1cc(C(C)(C)C)cc(C)c1CC1=NCCN1`, the outcome in [3] and in experiment [13] was inactive. Also, the activity change, negative = inhibition in experiment [4] (at 25.7 µM (top of the series)) was 0.58% (inactive); in experiment [4] (at 57.5 µM (top of the series)) it was 0.173% (inactive). Also, the max response in [4] (setting [17]) was -1.09% and 8.12%; in experiment [4] (setting [18]) it was 3.95% and 14.5%. For the same compound, the Potency in [7] was 7.94 µM (active); in [8] it was 8.91 µM (active); in experiment [10] it was 5.62 µM (active).
As for `CN(C)C(=O)Oc1cccc([N+](C)(C)C)c1`, the result in [3] was inactive. In addition, the activity change, negative = inhibition was -1.76% (inactive) in experiment [4] (at 25.7 µM (top of the series)) and 8.87% (inactive) in [4] (at 57.5 µM (top of the series)). In addition, the max response is 2.56% and -8.73% in experiment [4] (setting [17]); 2.57% and 1.95% in [4] (setting [18]).
As to `O=C(O)c1nn(Cc2ccc(Cl)cc2Cl)c2ccccc12`, the result in [1], in experiment [2], in [14], in [5], in [6] and in experiment [13] was inactive. In experiment [12], the call was inactive. Further, in [4] (at 57.5 µM (top of the series)), the activity change, negative = inhibition is -2.04% (inactive). The max response in experiment [4] (setting [17]) is 45.4%; in experiment [4] (setting [18]), 43.5%. Also, the Potency entry in [7], in experiment [8], in [15], in experiment [9], in experiment [16] and in experiment [10] was “inactive” in each case. For the same compound, the Potency result in [11] was “inactive”.
As for `CC(N)C(=O)OC(C)(C)Cc1ccc(Cl)cc1` (configuration not stated), the outcome in [14], in experiment [5], in experiment [6] and in experiment [12] was inactive. Also, in experiment [4] (at 57.5 µM (top of the series)), the activity change, negative = inhibition was 9.94% (inactive). Also, the max response in experiment [4] (setting [17]) stood at 6.48%; in experiment [4] (setting [18]), 18.3%. Moreover, the Potency in [7] is 5.62 µM (active); in [8], 1 µM (active); in experiment [16], 5.62 µM (active); in [10], 1.41 µM (active); in experiment [11], 14.1 µM (active). In addition, the Potency result in experiment [9] was “inactive”.
